Reference: publication PMC5540273 (PLoS ONE, 2017)

Columns and labels:
Settings in all cases: concentration: 1 μM, replicates: in singlicate; n = 1
[1] = tested on: T1, SNARK
T1 construct: gene NUAK2

[2] = tested on: SNRK
[3] = tested on: SRC
[4] = tested on: SRMS
[5] = tested on: SRPK1
[6] = tested on: SRPK2
[7] = tested on: SRPK3
[8] = tested on: STK16
[9] = tested on: STK33
[10] = tested on: STK35
[11] = tested on: STK36
[12] = tested on: STK39
[13] = tested on: SYK
[14] = tested on: SgK110
[15] = tested on: T2, TAK1
T2 construct: gene MAP3K7

[16] = tested on: TAOK1
[17] = tested on: TAOK2
[18] = tested on: TAOK3
[19] = tested on: TBK1
[20] = tested on: TEC
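Note: KINOMEscan kinase panel screen.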

| SMILES | %Inh [1] [%] | %Inh [2] [%] | %Inh [3] [%] | %Inh [4] [%] | %Inh [5] [%] | %Inh [6] [%] | %Inh [7] [%] | %Inh [8] [%] | %Inh [9] [%] | %Inh [10] [%] | %Inh [11] [%] | %Inh [12] [%] | %Inh [13] [%] | %Inh [14] [%] | %Inh [15] [%] | %Inh [16] [%] | %Inh [17] [%] | %Inh [18] [%] | %Inh [19] [%] | %Inh [20] [%] |
| --- | --- | --- | --- | --- | --- | --- | --- | --- | --- | --- | --- | --- | --- | --- | --- | --- | --- | --- | --- | --- |
| COC(=O)Nc1nc2ccc(Oc3ccc(CC(=O)Nc4cc(C(F)(F)F)ccc4F)cc3)cc2[nH]1 [GW680903] | 0 | 0 | 0 | 0 | 31 | 0 | 0 | 0 | 0 | 0 | 7 | 0 | 0 | 0 | 0 | 0 | 0 | 0 | 4 | 0 |
| N#CC1(c2cccc(C(=O)Nc3cccc(Oc4ccc5nc(NC(=O)C6CC6)sc5n4)c3)c2)CC1 | 0 | 0 | 97.6 | 15 | 0 | 0 | 0 | 0 | 16 | 0 | 0 | 0 | 22 | 17 | 0 | 0 | 28 | 0 | 15 | 0 |
| Cc1cccc(Nc2nc(NCCN)ncc2C(N)=O)c1 [GSK1292139] | 73 | 0 | 40 | 0 | 56 | 18 | 0 | 30 | 73 | 34 | 0 | 14 | 97 | 91.1 | 83 | 15 | 66 | 9 | 28 | 40 |
| COC(=O)Nc1nc2ccc(Oc3ccc(NC(=O)Nc4cc(C(F)(F)F)ccc4F)cc3)cc2[nH]1.Cl [GW654607] | 0 | 0 | 16 | 3 | 61 | 0 | 13 | 10 | 73 | 0 | 0 | 13 | 29 | 55 | 94.7 | 0 | 0 | 6 | 0 | 0 |
| Nc1ncc(-c2cn[nH]c2)c2scc(-c3ccc4c(c3)CCN4C(=O)Cc3ccccc3)c12 [GSK2593067] | 10 | 0 | 69 | 59 | 44 | 0 | 0 | 0 | 2 | 0 | 0 | 0 | 25 | 0 | 0 | 0 | 0 | 0 | 1 | 4 |
| Cc1ccc(Nc2ccnc(Nc3ccc(C)c(F)c3)n2)cc1O.Cl [GW582868] | 0 | 0 | 86 | 0 | 34 | 7 | 17 | 11 | 0 | 99.5 | 7 | 18 | 56 | 0 | 0 | 0 | 0 | 0 | 16 | 7 |
| Cn1cc(-c2cnc(N)c3c(-c4ccc5c(c4)CCN5C(=O)Cc4ccccc4)csc23)cn1 [GSK2593074] | 12 | 0 | 81 | 55 | 3 | 0 | 0 | 24 | 0 | 4 | 0 | 0 | 16 | 8 | 33 | 0 | 0 | 0 | 23 | 14 |
| COc1cc(Nc2nccc(N3CCC(NS(=O)(=O)c4ccc(NC(C)=O)cc4)CC3)n2)cc(OC)c1OC [GSK1379825] | 0 | 0 | 35 | 0 | 67 | 0 | 8 | 94.8 | 0 | 52 | 62 | 0 | 37 | 0 | 0 | 0 | 0 | 0 | 26 | 0 |
| O=C(Nc1c(F)cccc1F)c1cc(C(=O)c2ccccc2F)c[nH]1 [GSK1326180] | 0 | 0 | 0 | 0 | 18 | 1 | 0 | 0 | 16 | 0 | 0 | 0 | 22 | 0 | 0 | 0 | 0 | 0 | 3 | 7 |
| CC(C)c1nc(-c2cccc(NS(=O)(=O)c3c(F)cccc3F)c2)c(-c2ccnc(Nc3ccc(N4CCOCC4)nc3)n2)s1.Cl [GSK1723980] | 0 | 0 | 100 | 99.7 | 48 | 0 | 0 | 30 | 62 | 30 | 100 | 10 | 69 | 0 | 81 | 0 | 0 | 0 | 18 | 80 |
| Cc1ccc(O)cc1Nc1ccnc2ccc(C(C)(C)C)cc12 [GW856805] | 19 | 34 | 99.9 | 19 | 24 | 8 | 9 | 43 | 11 | 0 | 0 | 43 | 24 | 0 | 57 | 35 | 13 | 28 | 27 | 31 |
| O=C(O)C(F)(F)F.O=c1[nH]ccc2nc(N[C@@H]3CCNC3)nc(Nc3cc(Cl)cc(Cl)c3)c12 [GSK2188764] | 98.8 | 6 | 0 | 3 | 84 | 14 | 77 | 95 | 98.1 | 46 | 17 | 75 | 84 | 3 | 99.1 | 34 | 3 | 18 | 54 | 0 |
| O=C(O)C(F)(F)F.O=c1[nH]ccc2nc(N[C@@H]3CCNC3)nc(Nc3ccc4c(c3)S(=O)(=O)CC4)c12 [GSK2181306] | 99 | 25 | 48 | 0 | 92.1 | 0 | 88 | 96.9 | 100 | 90.6 | 20 | 84 | 87 | 10 | 99.3 | 90.3 | 60 | 94.9 | 68 | 0 |
| COc1cccc(CC(=O)N2CCc3cc(-c4cn(C)c5ncnc(N)c45)ccc32)c1 [GSK2608899] | 35 | 0 | 18 | 4 | 14 | 0 | 20 | 9 | 2 | 0 | 17 | 22 | 26 | 0 | 43 | 2 | 0 | 3 | 25 | 19 |
| Cc1ccccc1CC(=O)N1CCc2cc(-c3cn(C)c4ncnc(N)c34)ccc21 [GSK2603346] | 34 | 0 | 15 | 0 | 18 | 0 | 0 | 2 | 3 | 2 | 0 | 13 | 0 | 0 | 6 | 0 | 0 | 0 | 5 | 0 |
| Nc1cccc(-c2ccc3c(N)n[nH]c3c2)c1 [GSK2193613] | 22 | 0 | 0 | 3 | 54 | 16 | 0 | 15 | 0 | 0 | 0 | 0 | 22 | 0 | 0 | 69 | 4 | 29 | 0 | 0 |
| COc1cc(Nc2ccnc3cc(-c4ccncc4)ccc23)cc(OC)c1OC.Cl [GW494610] | 0 | 0 | 96.1 | 0 | 0 | 0 | 18 | 0 | 0 | 6 | 9 | 11 | 0 | 0 | 0 | 0 | 0 | 0 | 0 | 5 |
| CN(C)c1ncnc2nc[nH]c12 [SKF-31736] | 0 | 0 | 0 | 20 | 0 | 10 | 17 | 0 | 0 | 0 | 0 | 5 | 0 | 0 | 0 | 0 | 26 | 3 | 34 | 0 |
| CCn1c(-c2nonc2N)nc2c(-c3ccccc3)ncc(OCCCN)c21.O=C(O)C(F)(F)F.O=C(O)C(F)(F)F [GSK260205] | 0 | 57 | 0 | 0 | 22 | 0 | 0 | 0 | 0 | 0 | 0 | 7 | 19 | 0 | 0 | 0 | 0 | 0 | 5 | 0 |
| Nc1ncnc2scc(-c3ccc(NC(=O)Cc4cc(F)ccc4F)cc3)c12.O=C(O)C(F)(F)F [SB-731254-M] | 23 | 11 | 13 | 30 | 10 | 25 | 3 | 1 | 6 | 0 | 0 | 8 | 0 | 11 | 22 | 11 | 3 | 0 | 30 | 1 |
